Source: PubChem BioAssay
Sampled rows, rich in hits. Any-hit rate of the full collection: about 7.7%.
PD-1 reverse act – activators reversing PD-1 mediated T-cell inhibition, primary screen, luminescence, primary human CD4 T cells, PD-L1 beads; activation, % (concentration not given with the values); 29,000 tested, under 10 active; CellTiter-Glo 96 h; AID 2316, 2010; call rule not given here;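 also: 0% = median vehicle wells and 100% = positive control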
Hedgehog inh – Hedgehog pathway signaling inhibitors, primary screen, luminescence, Shh-LIGHT2 cells, Gli-luciferase. Shh-LIGHT2 Gli-luciferase reporter, 30 h. AID 2313, 2010. 2.1% of 22,000 active. inhibition, % (no concentration beside the values);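 active = mean inhibition across valid replicates above about 65%, limit read from the data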;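 also: pathway switched on by Shh-conditioned medium diluted 1 in 25 in low serum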
NOMO-1 viab – NOMO-1 AML cell viability reduction, primary screen, STK33 inhibitor project, CellTiter-Glo luminescence. NOMO-1 AML viability, 72 h. inhibition, % (test concentration not listed). 7.5% of 37,000 active; in the data active = inhibition above about 80%
Numbers without * were called inactive.

What do the screens show for `CC(C)(C)c1ccc(SCC(O)CSc2nc3c(cc2C#N)CCCC3)cc1` (configuration not stated)?
PD-1 reverse act: 2.0; NOMO-1 viab: 24.6

Results for N#CC1=C(N)Nc2onc(-c3cccc(O)c3)c2C1c1ccccc1 (configuration not stated) ?
PD-1 reverse act: -2.0; Hedgehog inh: 7.3; NOMO-1 viab: 39.9

How did CCCCn1c(Br)nc2c1c(=O)[nH]c(=O)n2C do in these assays?
PD-1 reverse act: -0.4; Hedgehog inh: 6.5; NOMO-1 viab: 11.5

Results for C[C@H]1CN([C@@H](C)CO)C(=O)c2cccc(NC(=O)Nc3ccccc3)c2O[C@@H]1CN(C)Cc1ccc(Cl)c(Cl)c1 ?
PD-1 reverse act: -0.2; Hedgehog inh: -5.2; NOMO-1 viab: 64.0

Results for C=C1CC[C@@H](O)[C@]2(C)C[C@H]3OC(=O)C(=C)[C@H]3CC12 (some centres not stated) ?
PD-1 reverse act: -5.7; Hedgehog inh: 29.9; NOMO-1 viab: 104.3*

How did O=C(CSc1nnnn1-c1ccccc1)Nc1ccc(Br)cc1F do in these assays?
NOMO-1 viab: 13.1

Results for CC(C)(C)C(=O)COc1cccc(NC(=O)c2ccc([N+](=O)[O-])cc2)c1 ?
NOMO-1 viab: 34.5

Results for CC(=O)Nc1ccccc1SCC(=O)Nc1ccc(C)cc1 ?
PD-1 reverse act: -6.0; NOMO-1 viab: 34.0

Results for C[C@@H]1CN([C@@H](C)CO)C(=O)c2cc(NC(=O)Nc3ccc(C(F)(F)F)cc3)ccc2O[C@@H]1CN(C)Cc1ccc(Oc2ccccc2)cc1 ?
PD-1 reverse act: -13.9; NOMO-1 viab: 116.5*

What do the screens show for `C=CCSc1nc(N)c(C(=O)Nc2ccccc2)cc1C(N)=O`?
PD-1 reverse act: 2.8; Hedgehog inh: 14.2; NOMO-1 viab: 4.0

Results for Cc1nc2sccn2c(=O)c1CCN1CCC(=C(c2ccccc2)c2ccc(F)cc2)CC1 ?
PD-1 reverse act: -2.5; Hedgehog inh: 70.9*; NOMO-1 viab: 29.2

What do the screens show for `COC(=O)c1cccc(NC(=O)COc2ccc([N+](=O)[O-])cc2)c1`?
NOMO-1 viab: -5.2

How did C[C@@H]1CN([C@@H](C)CO)C(=O)c2cc(NC(=O)CCCCCC(=O)Nc3ccccc3N)ccc2O[C@@H]1CN(C)Cc1ccc(-c2ccccc2)cc1 do in these assays?
PD-1 reverse act: 1.7; NOMO-1 viab: 46.2

Results for C[C@H]1CN([C@@H](C)CO)C(=O)c2cccc(NS(=O)(=O)c3ccc(Cl)cc3)c2O[C@H]1CN(C)Cc1ccc(Oc2ccccc2)cc1 ?
PD-1 reverse act: -0.3; Hedgehog inh: 49.4; NOMO-1 viab: inconclusive

How did COc1ccc([C@H]2OC[C@H]3[C@@H]2CO[C@@H]3c2ccc(O[C@@H]3O[C@H](CO)C(O)[C@H](O)[C@H]3O)c(OC)c2)cc1OC (some centres not stated) do in these assays?
PD-1 reverse act: 3.6; Hedgehog inh: -20.8; NOMO-1 viab: -11.6

How did C[C@H](CO)N1C[C@H](C)[C@H](CN(C)Cc2ccc(C(=O)O)cc2)Oc2ccc(NC(=O)Nc3ccc(C(F)(F)F)cc3)cc2C1=O do in these assays?
PD-1 reverse act: 0.8; Hedgehog inh: -46.5; NOMO-1 viab: -14.8

Results for CCn1c2ccccc2n2c(SCCOc3ccc(C)cc3)nnc12 ?
NOMO-1 viab: 30.1

What do the screens show for `C[C@@H]1CN([C@H](C)CO)C(=O)Cc2cc(NC(=O)Cc3cn(C)c4ccccc34)ccc2O[C@@H]1CN(C)Cc1ccc2c(c1)OCO2`?
PD-1 reverse act: -1.0; Hedgehog inh: 14.2; NOMO-1 viab: 17.7

Results for C[C@H](CO)N1C[C@H](C)[C@H](CN(C)Cc2ccc(Cl)c(Cl)c2)Oc2c(NC(=O)CCCCCC(=O)Nc3ccccc3N)cccc2C1=O ?
PD-1 reverse act: -0.7; NOMO-1 viab: 113.9*

What do the screens show for `O=c1[nH]c2ccc(Cl)cc2c2oc(-c3ccccc3)nc12`?
PD-1 reverse act: 10.4; Hedgehog inh: -22.8; NOMO-1 viab: 13.8

How did C[C@H](CO)N1C[C@H](C)[C@H](CN(C)C(=O)Nc2ccccc2)Oc2c(NC(=O)CCCCCC(=O)Nc3ccccc3N)cccc2C1=O do in these assays?
PD-1 reverse act: 0.7; NOMO-1 viab: 4.6

Results for C[C@@H]1CN([C@@H](C)CO)C(=O)Cc2cc(NC(=O)Nc3ccc(F)cc3)ccc2O[C@@H]1CN(C)CC1CCCCC1 ?
PD-1 reverse act: 1.8; Hedgehog inh: 15.1; NOMO-1 viab: 80.9*

Results for C[C@H](CO)N1C[C@H](C)[C@@H](CN(C)Cc2ccc(Oc3ccccc3)cc2)Oc2ccc(NC(=O)Nc3cccc4ccccc34)cc2C1=O ?
PD-1 reverse act: -2.7; Hedgehog inh: 11.9; NOMO-1 viab: 103.5*
